Source: PubChem
Sa ugtP lethal: kills S. aureus RN4220 lacking UgtP; S. aureus RN4220 ugtP deletion, OD600 growth, 16 h; growth inhibition, % (no concentration beside the values); actives 0.54% (n = 330,000); in the data active = growth inhibition above about 68%
RN4220 kill: kills Staphylococcus aureus RN4220; S. aureus RN4220 growth, OD600, 16 h; AID 1259311; inhibition, % (no concentration beside the values); actives 0.33% (n = 330,000); in the data active = inhibition above about 85%
Mtb hypoxia inh: inhibitors of hypoxia-regulated fluorescent reporter in Mycobacterium tuberculosis. actives 0.1% (n = 300,000). M. tuberculosis hypoxia-regulated fluorescent reporter, fluorescence. AID 1159583. fluorescence inhibition, % (concentration not given with the values); in the data active = fluorescence inhibition mostly above about 23%, no sharp cut-off; inactive = mostly below about 17%
Mtb betalactam: beta-lactam sensitization of Mtb H37Rv. AID 434955. inhibition, % at 25 µM. actives 0.27% (n = 330,000). M. tuberculosis H37Rv growth with meropenem, percent inhibition; call rule not given here;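 note: growth measured after seven days incubation then overnight dye step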
Mtb UGM inh: Mtb UDP-galactopyranose mutase inhibition; purified UGM, fluorescence polarization probe displacement; AID 504406; actives 0.06% (n = 320,000); inhibition, % at 10 µM; in the data active = inhibition above about 10%, passing the limit was not always enough
Rv3671c inh: inhibits the M. tuberculosis serine protease Rv3671c. actives 0.048% (n = 320,000). P9WHR9. inhibition, % at 5.96 µM; in the data active = inhibition above about 38%;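 note: extracellular domain of Rv3671c used as enzyme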
Target sequence (P9WHR9 whole entry, looked up, the tested form may be a part): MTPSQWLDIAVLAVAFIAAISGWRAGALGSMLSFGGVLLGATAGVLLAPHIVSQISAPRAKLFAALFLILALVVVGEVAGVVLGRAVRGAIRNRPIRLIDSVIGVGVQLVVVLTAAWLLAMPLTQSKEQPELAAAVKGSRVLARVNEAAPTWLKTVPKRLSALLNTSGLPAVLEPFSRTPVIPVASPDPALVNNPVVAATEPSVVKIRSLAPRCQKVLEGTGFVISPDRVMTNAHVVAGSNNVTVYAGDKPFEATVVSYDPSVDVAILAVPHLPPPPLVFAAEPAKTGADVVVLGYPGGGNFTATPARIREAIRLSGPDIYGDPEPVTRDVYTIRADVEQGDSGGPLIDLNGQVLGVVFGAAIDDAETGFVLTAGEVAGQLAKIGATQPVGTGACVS
Numbers stand for hits; 0 = inactive; - = no result shown. Sampled rows, rich in hits. Any-hit rate of the full collection: about 0.68%.

SMILES	Sa ugtP lethal	RN4220 kill	Mtb hypoxia inh	Mtb betalactam	Mtb UGM inh	Rv3671c inh
CCCCn1c(=O)c(C(=O)Nc2ccccc2S(N)(=O)=O)c(O)c2ccccc21	0	92.7	0	0	0	0
C[C@@H]1Cc2c(O)c(O)cc(O)c2C(=O)O1	0	0	-	0	0	0
CC(C)NC(=O)N(C)CC1Oc2ccc(NS(=O)(=O)c3ccc(Cl)cc3)cc2CC(=O)N(C(C)CO)CC1C (stereo not given)	0	0	0	-	-	-
CCOc1ccc2nc(SCc3ccc(OC)cc3)sc2c1	90	0	0	0	0	0
CCn1c(=O)c(C(=O)Nc2ccccc2S(N)(=O)=O)c(O)c2ccccc21	0	0	-	0	0	0
CN1CC2C3C(=O)N(C)C(=O)C3[C@](C)(C1=O)N2C(=O)c1ccc(Br)cc1 (stereo not given in full)	0	0	0	-	-	-
CCCCC(=O)OCc1c(-c2cccc(OC)c2)ncc2ccccc12	86	0	0	0	0	0
CC1CN(C(C)CO)C(=O)c2cc(NC(=O)NC3CCCCC3)ccc2OC1CN(C)C(=O)Nc1ccc(C(F)(F)F)cc1 (stereo not given)	0	0	0	-	-	-
CC(C)CC(NC(=O)OC(C)(C)C)c1cn(C(CCC(=O)OC(C)(C)C)C(=O)N2CCN(C(=O)OC(C)(C)C)CC2)nn1 (stereo not given)	0	0	0	-	-	-
Cc1ccc(C=NNc2ccnc3cc(Cl)ccc23)c(C)c1	101	99	0	-	-	-
Clc1ccc2c(N/N=C/c3cccc(Br)c3)ccnc2c1	-	-	-	0	0	0
CCN1C(=O)C2C(c3ccc(-c4ccc5c(c4)OCO5)c(OC)c3)N[C@@](Cc3ccccc3)(C(=O)OC)C2C1=O (stereo not given in full)	0	0	0	-	-	-
Cc1ccc(NC(=S)NC(=O)C2CCCC2)c(Br)c1	93.1	0	0	0	0	0
CC(C)c1ccc(S(=O)(=O)N=C2C=C(Sc3ncn[nH]3)C(=O)c3ccccc32)cc1	0	0	-	-	-	-
O=C(Nn1c(SCc2ccc(F)cc2)nc2ccsc2c1=O)c1ccccc1	0	83	0	0	0	0
C=CCC(CC(=O)N(CCO)Cc1ccccc1)C(=O)NC(COC(=O)C(CC=C)CC(=O)OC(C)(C)C)Cc1c[nH]c2ccccc12 (stereo not given)	0	0	0	-	-	-
CCCN1CC(CSC)CC2c3cccc4[nH]cc(c34)CC21 (stereo not given)	0	0	0	-	-	-
CCn1cc(C(=O)O)c(=O)c2cc(F)c(N3CCNCC3)nc21	97.4	97.6	-	-	-	-
CC(CCc1oc2ccc(Br)cc2c1-c1ccc(C)o1)=NO	89.4	0	0	-	-	-
Cn1cc(/C=C2\C(=O)NC(=O)N(c3ccccc3)C2=O)c2ccccc21	-	-	-	0	14	0
CC1NC(=O)[C@@]2(C)C(c3ccccc3)C3COc4ccccc4C3N2C1=O (stereo not given in full)	0	0	0	-	-	-
COc1ccc(SCC(C)CN2CCC(NC(=O)OCc3ccccc3)CCC2=O)cc1 (stereo not given)	0	0	0	-	-	-
CC(=O)c1ccccc1OC(=O)c1ccc(-c2ccccc2)cc1	100	0	0	0	0	0
Cc1ccc(NC(=O)c2nc[nH]c2C(=O)NC(CCCCNC(=O)OC(C)(C)C)C(=O)OC(C)(C)C)cc1 (stereo not given)	0	0	0	-	-	-
COc1c(N2CC3CCCNC3C2)c(F)cc2c(=O)c(C(=O)O)cn(C3CC3)c12 (stereo not given)	99.9	100.6	-	-	-	-
SMILES	Sa ugtP lethal	RN4220 kill	Mtb hypoxia inh	Mtb betalactam	Mtb UGM inh	Rv3671c inh
Cc1ccc(CS/C(Nc2ccccc2C)=C(\C#N)C(N)=O)c(C)c1	95	0	0	0	0	0
Fc1cccc(Cl)c1Cn1nnc(-c2ccc(N3CCOCC3)cc2)n1	0	0	0	0	0	0
NC1CCN(c2nc3c(cc2F)c(=O)c(C(=O)O)cn3-c2ccc(F)cc2F)C1 (stereo not given)	99.2	99.8	-	0	0	0
Cc1cc(C)c2c(N)c(C(=O)c3ccc(Br)cc3)oc2n1	0	92.8	0	0	0	0
Cc1ccc(C2CC=C(C(=O)O)CN2S(=O)(=O)c2ccc(C)cc2)cc1 (stereo not given)	0	0	0	-	-	-
CCn1cc(C(=O)O)c(=O)c2cnc(N3CCN(C(=S)NC(=O)c4ccc(OC)cc4)CC3)nc21	86	0	0	0	0	0
Cc1nc2cc(C(=O)OCC(=O)NC34CC5CC(CC(C5)C3)C4)ccc2n1-c1ccccc1	0	0	0	0	0	0
Cc1nnc(NC(=O)CSc2ccc(-c3ccccn3)nn2)s1	0	0	67.6	0	0	0
COc1ccc(-c2nn(-c3ccccc3)cc2C=CC(=O)N2CCOCC2)cc1[N+](=O)[O-]	0	0	0	-	-	-
c1ccc(CC2CNCCN2CC2(c3ccccc3)CC2)cc1 (stereo not given)	0	0	0	-	-	-
CCN1C[C@]2(C)CCC(O)[C@@]34C5CC6C(OC)C[C@](O)(C(CC23)C14)C5C6O (stereo not given in full)	0	0	0	-	-	-
CC(C)C(Nc1nc(-c2ccccc2)nc2c1oc1ccccc12)C(=O)O (stereo not given)	0	0	-	-	-	-
CCCCCn1c(=O)c(C(=O)Nc2cc(C)ccn2)c(O)c2ccccc21	0	0	0	0	0	0
S=C(NN=Cc1ccccc1Cl)Nc1cccc(Cl)c1Cl	98.7	0	0	-	-	-
CC(C)(C)C1CCC(=O)N(CCC(N=[N+]=[N-])c2ccccc2)CC1 (stereo not given)	0	0	0	-	-	-
COC(=O)C1=C(c2ccc(-c3ccccc3)c(F)c2)CC2CCC1N2C(=O)NCCOc1ccc(OC)cc1 (stereo not given)	0	0	0	-	-	-
COc1cc2cnc(-c3ccccc3)c(-c3ccc(C(F)(F)F)cc3)c2cc1OC	100.5	100.0	0	0	0	0
Cc1ccc(Cn2ccc(NC(=O)c3cc(-c4ccc5c(c4)OCO5)on3)n2)cc1	0	0	0	-	-	-
COc1cccc2c(=O)cn[nH]c12	0	0	0	0	11	0
CC(C)CC(CO)N1CCNCCC1=O (stereo not given)	0	0	0	-	-	-
